An excerpt weighted towards active compounds, which were near 22% of everything screened.
CYP2C9 inhib = blockers of cytochrome P450 2C9 activity – biochemical, luminescence, ADME assay, primary screen; P11712; CYP2C9 Supersomes, luciferin-H conversion; inhibition, % at 5 µM; hit rate 20% among 96,000; AID 777, 2007;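 active = blocking of liver enzyme CYP2C9 beyond about 50% at 5 µM, limit read from the data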
CYP2C19 act = human CYP2C19 activators, primary screen, biochemical, luminescence. Cytochrome P450 2C19 (Homo sapiens), P33261. recombinant CYP2C19, luciferin-H EGE luminescence; stronger effect = higher value; 0 = fully inhibited enzyme, 1 = untreated enzyme. activation factor at 5 µM. 96,000 tested, under 10 active. AID 1025, 2008;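 active = activation factor of at least 2 at 5 µM in the primary screen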;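 note: 0 = wells with 2.5 mM tranylcypromine and 1 = vehicle-only wells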
Target sequence (P33261 whole entry, looked up): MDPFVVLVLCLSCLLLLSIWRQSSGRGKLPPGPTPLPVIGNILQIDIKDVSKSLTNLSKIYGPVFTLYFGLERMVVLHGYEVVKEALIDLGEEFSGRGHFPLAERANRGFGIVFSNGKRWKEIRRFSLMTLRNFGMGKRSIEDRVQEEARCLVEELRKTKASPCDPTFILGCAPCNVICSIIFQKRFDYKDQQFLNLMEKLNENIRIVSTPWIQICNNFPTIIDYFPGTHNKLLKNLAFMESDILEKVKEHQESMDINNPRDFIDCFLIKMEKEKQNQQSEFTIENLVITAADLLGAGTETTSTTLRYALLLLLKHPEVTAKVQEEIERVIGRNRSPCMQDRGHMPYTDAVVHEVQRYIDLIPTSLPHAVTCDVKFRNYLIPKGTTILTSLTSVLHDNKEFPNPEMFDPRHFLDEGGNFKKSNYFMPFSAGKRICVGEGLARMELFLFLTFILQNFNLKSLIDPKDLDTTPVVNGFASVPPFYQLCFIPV
CYP2C9 activ = human CYP2C9 activators, primary screen, biochemical, luminescence; recombinant CYP2C9, luciferin-H conversion; stronger effect = higher value; factor 1 = untreated enzyme, 0 = blocked; activation factor at 5 µM; Cytochrome P450 2C9 (Homo sapiens), P11712; hit rate 1.4% among 96,000;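 active = activation factor of 2 or more for CYP2C9 at a 5 µM dose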;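 note: 0 = sulfaphenazole-blocked wells and 1 = vehicle-only wells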
CYP2C19 inhib = blockers of cytochrome P450 2C19 activity – biochemical, luminescence, ADME assay, primary screen | AID 778, 2007 | P33261 | inhibition, % at 5 µM | hit rate 21% among 96,000 | CYP2C19 Supersomes, luciferin-H EGE luminescence, 30 min;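 active = CYP2C19 inhibition above a set limit at 5 µM in the primary screen, cut at about 50% in these data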;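 note: plate controls were negative control wells for no effect and 2.5 mM tranylcypromine positive control for full effect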
Measles CPE = compounds protecting cells from measles virus cytopathic effect, primary screen, measles RdRp inhibitor project, single point, MLSMR library, absorbance | Measles virus-infected cells, CPE protection | protection (pct of control), % at 4 µM | hit rate 1.5% among 140,000 | AID 841, 2007; in the data active = protection mostly above about 24%, no sharp cut-off; inactive = mostly below about 26%
An asterisk follows results filed as active; / = no result given.

SMILES	CYP2C9 inhib	CYP2C19 act	CYP2C9 activ	CYP2C19 inhib	Measles CPE
CCOC(=O)C1C(c2cccc(F)c2)NC(=S)NC1(O)C(F)(F)F (stereo not drawn)	/	/	/	/	11
CCc1nc2ccccc2c(C(=O)OCc2nnc(-c3ccccc3)o2)c1C	61*	0.3	0.4	68*	3
COc1ccc(OC)c(S(=O)(=O)Nc2cccc(C(C)=O)c2)c1	66*	0	0.3	98*	6
Cn1c(=O)c2c(nc(Sc3nc4ccccc4n3CC(=O)N3CCCCC3)n2C)n(C)c1=O	36	0.9	0.6	10	12
Cc1cccc2cc(C#N)c(SCC(=O)NCC3CCCO3)nc12 (stereo not drawn)	/	/	/	/	7
CN(C)c1ccc(N/C=C/C(=O)c2ccco2)cc1	29	0.5	0.7	47	21
O=C(NCc1ccc2c(c1)OCO2)c1nn(-c2ccccc2)c(=O)c2ccccc12	94*	0.1	0.1	87*	28
O=C1c2ccccc2C(O)N1c1cccnc1 (stereo not drawn)	-13	1.2	1.1	-18	2
COCC(=O)N1CCCc2ccccc21	1	1	1	3	12
CS(=O)(=O)c1cccc(C(=O)NC(c2ccccc2)c2ccccc2)c1	97*	0.3	0	75*	8
CCOP(=O)(c1ccccc1)c1nc(-c2ccccc2C)oc1N1CCCCC1 (stereo not drawn)	10	0.9	0.9	8	4
CCOc1ccc(NC(=O)CN2CCN(CC(=O)Nc3cc(OC)cc(OC)c3)CC2)cc1	59*	0.5	0.4	48	6
COc1ccc(NC(=O)CN2C(=O)CSC(C)C2=O)c(OC)c1 (stereo not drawn)	/	/	/	/	9
Cc1ccc(S(=O)(=O)NC(=NC(C)C(=O)O)c2ccccc2)cc1 (stereo not drawn)	-4	1	1	0	19
CC1CCCC(NC(=O)COC(=O)Cc2cn3ccsc3n2)C1C (stereo not drawn)	22	0.7	0.8	33	12
O=c1cc(-c2ccccc2)[nH]n1-c1nc2ccccc2[nH]1	56*	0.9	0.4	5	1
O=S1(=O)C=C(SCc2ccccc2)Nc2ccccc21	63*	0.3	0.4	68*	12
Cc1onc(-c2ccccc2)c1C(=O)Nc1cccnc1	50*	0.9	0.5	11	2
OCCNc1ncnc2c1c(-c1ccccc1)c(-c1ccccc1)n2Cc1ccco1	56*	0.6	0.4	41	15
CCN(CCCNC(=O)CCn1c(=O)[nH]c2ccccc2c1=O)c1cccc(C)c1	24	0.3	0.8	67*	5
CCC(C)N(C(=O)COC(=O)/C=C/c1ccc(O)c(OC)c1)C1CCS(=O)(=O)C1 (stereo not drawn)	/	/	/	/	9
Cc1onc(-c2c(Cl)cccc2Cl)c1C(=O)Nn1cnnc1	13	1	0.9	-4	8
Cc1cc(C)cc(NS(=O)(=O)c2ccc3[nH]cc(C(=O)NCc4ccco4)c(=O)c3c2)c1	65*	0.9	0.4	12	14
CC1C2C(c3ccccc3)N(C)C(=O)N(C)C2N(C)C(=O)N1C (stereo not drawn)	-11	1.1	1.1	-7	12
Cn1c(=O)[nH]c(=O)c2c1nc(NC1CCCCC1)n2CC(=O)NC1CCCCC1	-2	1	1	-1	7
SMILES	CYP2C9 inhib	CYP2C19 act	CYP2C9 activ	CYP2C19 inhib	Measles CPE
COc1ccc(OC)c(CNc2nc3ccccc3n2CCN2CCCCC2)c1	17	0.5	0.8	55*	11
CN(Cc1ccccc1)C(=O)Cn1c(=O)oc2cc(S(=O)(=O)N3CCCC3)ccc21	65*	1	0.3	-1	21
COc1cc2ccccc2c2c1CCCC2=O	-38	0.4	1.4	59*	5
Cn1c(C(=O)N2CCN(C(=O)c3ccco3)CC2)cc2c(=O)n(C)c3ccccc3c21	18	0.5	0.8	53*	4
COc1ccc(C(=O)NCc2n[nH]c(=S)n2-c2ccccc2)cc1OC	12	0.8	0.9	21	6
C=CCn1c(C(C)NC(=O)c2cccs2)n[nH]c1=S (stereo not drawn)	/	/	/	/	12
CCCOc1ccc(C2C(=O)N(C3CCCCC3)CC(=O)N2CCC)cc1OC (stereo not drawn)	22	1	0.8	-1	16
COC(=O)CCC(=O)Nc1sc2c(c1C#N)CCCC2	14	0.8	0.9	15	10
CCn1c(C)c(C)c2cc(C(=O)Nc3cccc(Cl)c3)ccc21	-140	0.9	2.4*	14	8
CCN1CCN(c2nc(-c3cccnc3)nc3ccccc23)CC1	3	1	1	-2	22
CCOc1cc(CNC2CCCC2)cc(Cl)c1OCc1ccc(F)cc1	37	0.1	0.6	95*	10
Cn1cccc1C(=O)OCc1csc(-c2ccccc2)n1	-18	1	1.2	-4	14
COc1ccc(-c2cc(N)n(CCC#N)n2)c(OC)c1	-6	0.9	1.1	12	20
CCn1c(SCC(=O)Nc2ccccc2C(=O)OC)nnc1-c1cccc(C)c1	68*	0	0.3	99*	5
CCOC(=O)C(=CNCC(=O)OC)C(=O)OCC	-14	1.1	1.1	-12	2
COc1ccc(C2CC(C(F)(F)F)n3nc(C(=O)Nc4ccc5c(c4)OCO5)cc3N2)cc1 (stereo not drawn)	38	0.9	0.6	11	2
COC(=O)CC1COc2ccccc2N1C(=O)c1ccc(OC)cc1 (stereo not drawn)	48	0.4	0.5	62*	4
CCOc1ccccc1NC(=O)N1CCC(c2nc3ccccc3[nH]2)CC1	-47	0.4	1.5	63*	34
COc1cc2c3c(c1OC)C1(C=CC(=NNC(N)=O)C=C1)CC3N(C(C)=O)CC2 (stereo not drawn)	/	/	/	/	10
C=CCn1c(C(C)NC(=O)c2ccccc2)n[nH]c1=S (stereo not drawn)	4	0.4	1	62*	2
Cc1nc(SC2CC(=O)N(c3ccccc3)C2=O)nc2c1CCCC2 (stereo not drawn)	44	0.6	0.6	41	75*
COc1ccccc1NC(=S)N1CCC(c2nc3ccccc3o2)CC1	/	/	/	/	14
COc1ccc(C)cc1NC(=O)CN1CCN(c2ccc(F)cc2)CC1	12	0.2	0.9	78*	4
Cc1ccc(-c2nn3c(C)nnc3s2)cc1NCc1c(F)cccc1Cl	74*	0.3	0.3	68*	3
CN1CCC(N2CCCC(C(=O)O)C2)CC1 (stereo not drawn)	7	0.9	0.9	7	12
CCOC(=O)C1=C(C)NC(=O)NC1c1ccc(F)cc1 (stereo not drawn)	/	/	/	/	12
C(=N\N1CCN(Cc2cccc3ccccc23)CC1)/c1ccco1	-26	0.5	1.3	50*	10
CCNC(=O)COc1ccc(-c2ccccc2)cc1	29	0.4	0.7	62*	62*
CCN(CC)S(=O)(=O)c1ccc(NS(=O)(=O)c2ccc(C)c(C)c2)cc1	99*	0	0	98*	3
CN1c2ccccc2C(C)(C)[C@]12C=Cc1cc(O)ccc1O2	95*	0	0.1	97*	3
